Pf Dd2 inh: inhibitors of Plasmodium falciparum Dd2 growth; P. falciparum Dd2 growth, SYBR Green, 72 h; active compounds read low; activity change, % at 10 µM; 94,000 compounds, 2.3% hits; AID 1159554; in the data active means activity change below about -80%; inconclusive means no clear call, values can overlap the other calls
T cruzi growth-1: T. cruzi proliferation inhibition. T. cruzi beta-gal in NIH3T3, GalScreen luminescence, 90 h. 77,000 compounds, 5.9% hits. inhibition, % at 8.34 µM;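 active means mean inhibition above about 93%, with at least 55% of replicates each passing it, limit read from the data, passing the limit was not always enough; inconclusive means only one of those two conditions holds; inactive means neither condition holds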
C diff growth: inhibitors of Clostridium difficile growth; Clostridium difficile clinical isolate growth, OD600, 24 h; active compounds read low; growth activity, negative = inhibition, % at 16 µg/mL (by protocol); 86,000 compounds, 0.25% hits; AID 1259249;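 active means mean growth activity at or below -80% and every replicate also at or below -80%; inconclusive means mean at or below -80% but some replicate above -80%; inactive means mean growth activity above -80%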;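 further: 0% = DMSO wells and -100% = levofloxacin 16 µg/mL wells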
T cruzi growth-2: Trypanosoma cruzi proliferation inhibition; T. cruzi beta-gal in NIH3T3, GalScreen luminescence, 90 h; shares compounds with T cruzi growth-1; inhibition, % at 8.35 µM; 5,600 compounds, 72% hits;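 active means mean replicate inhibition above about 95% and at least 55% of replicates individually reaching it, limit read from the data; inconclusive means only one of the two criteria is met; inactive means neither criterion is met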
T cruzi growth-3: Trypanosoma cruzi proliferation inhibition; shares compounds with T cruzi growth-1; AID 651740; 5,600 compounds, 21% hits; T. cruzi beta-gal in NIH3T3, GalScreen luminescence, 90 h; inhibition, % at 2.09 µM;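 active means mean inhibition above about 95%, with at least 55% of replicates also reaching it, limit read from the data; inconclusive means meets just one of the two conditions; inactive means meets neither condition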;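 further: plate controls were neutral control median for no effect and positive control median for full effect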
NIH3T3 tox: kills mouse NIH/3T3 fibroblasts; shares compounds with T cruzi growth-1; NIH/3T3 viability, CellTiter-Glo ATP luminescence, 90 h; cytotoxicity (signal decrease), % at 8.35 µM; 5,600 compounds, 14% hits; AID 651742;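 active means mean signal decrease across replicates above about 35% based on untreated-well scatter, with enough replicates individually passing, limit read from the data; inconclusive means no rule stated though some were filed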;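 further: 0% = median of neutral control wells and 100% = median of positive control wells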
3T3 cytotox 2: cytotoxicity in mouse NIH/3T3 fibroblasts. shares compounds with T cruzi growth-1. NIH/3T3 viability, CellTiter-Glo ATP luminescence, 90 h. inhibition, % at 24.9 µM. 5,600 compounds, 56% hits. AID 651744;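 active means mean loss of cell viability signal at or above a set limit, and enough replicates individually reaching it; inconclusive means meets only the mean limit or only the replicate share; inactive means meets neither condition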;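 further: 0% = median of neutral control wells and 100% = median of positive control wells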
Starred values were filed as active, the others as inactive; ? = inconclusive; . = no result given. An excerpt weighted towards active compounds, which were near 6.8% of everything screened.

SMILES	Pf Dd2 inh	T cruzi growth-1	C diff growth	T cruzi growth-2	T cruzi growth-3	NIH3T3 tox	3T3 cytotox 2
CCCNC(=O)[C@H]1[C@H](CO)[C@H]2Cn3c(ccc(-c4ccccc4)c3=O)[C@H]2N1C(=O)C1CC1	17	.	-4	.	.	.	.
COc1ccc(C#Cc2cnc3c(c2)C(=O)N([C@@H](C)CO)C[C@H](C)[C@@H](CN(C)C)O3)cc1	-42	49	-4	.	.	.	.
C[C@@H]1CN([C@@H](C)CO)S(=O)(=O)c2ccc(C#CCN(C)C)cc2O[C@@H]1CN(C)C(=O)c1ccccc1F	-12	-3	-3	.	.	.	.
C[C@@H]1CN([C@H](C)CO)C(=O)c2cccc(NC(=O)Nc3ccc(F)cc3)c2O[C@H]1CN(C)Cc1ccc(Cl)c(Cl)c1	2	16	.	.	.	.	.
C[C@@H]1CN([C@@H](C)CO)C(=O)c2cc(NC(=O)CCN3CCOCC3)ccc2O[C@H]1CN(C)CC1CCCCC1	12	8	2	.	.	.	.
COc1ccc(S(=O)(=O)N(C)C[C@H]2Oc3ccc(NC(=O)Cn4cnnn4)cc3C(=O)N([C@@H](C)CO)C[C@@H]2C)cc1	-25	100*	-5	-13	-14	-6	14
CN(C)CC#Cc1ccc([C@H]2[C@H](CO)N3CCCCN(S(=O)(=O)c4ccccc4)C[C@@H]23)cc1	-48	60	3	.	.	.	.
C[C@H](CO)N1C[C@H](C)[C@@H](CN(C)Cc2ccc(C(F)(F)F)cc2)Oc2ccc(NS(C)(=O)=O)cc2CC1=O	1	118*	13	109*	103*	-1	47*
Cc1ccccc1S(=O)(=O)N(C)C[C@@H]1OCc2ccccc2-c2ccccc2C(=O)N([C@@H](C)CO)C[C@H]1C	-52	87	4	.	.	.	.
COCC(=O)N1CC[C@@H]2[C@H]1c1cc(-c3ccc(C#N)cc3)ccc1N[C@@H]2CO	-63	114*	-2	100*	41	5	11
CNC[C@@H]1Oc2ncc(-c3ccc(OC)cc3)cc2C(=O)N([C@H](C)CO)C[C@H]1C	-47	.	0	.	.	.	.
CC(C)CC#Cc1ccc2c(c1)O[C@H](CN(C)C(=O)c1ccccc1F)[C@H](C)CN([C@H](C)CO)S2(=O)=O	-71	105*	5	105*	75	?	104*
C[C@@H]1CN([C@H](C)CO)C(=O)c2cc(NS(=O)(=O)c3ccc(F)cc3)ccc2O[C@@H](C)CCCCO[C@H]1CN(C)Cc1ccc2c(c1)OCO2	-48	112*	.	106*	85	29	104*
C[C@H](CO)N1C[C@H](C)[C@@H](CN(C)Cc2ccc3c(c2)OCO3)Oc2ccc(NC(=O)CCCCCC(=O)Nc3ccccc3N)cc2C1=O	-78	.	1	.	.	.	.
CC(C)CC#Cc1ccc2c(c1)O[C@H](CN(C)Cc1cccnc1)[C@@H](C)CN([C@H](C)CO)S2(=O)=O	.	96*	9	104*	100*	16	104*
CCN1[C@@H]2c3ccc(-c4ccccc4)c(=O)n3C[C@H]1[C@H](CO)[C@H]2C(=O)Nc1ccccc1	11	99*	-2	62	1	8	13
C[C@H]1CN([C@@H](C)CO)C(=O)c2ccccc2-c2ccccc2CO[C@@H]1CN(C)Cc1ccncc1	-3	?	2	73	7	13	11
C[C@@H]1CN([C@@H](C)CO)C(=O)c2cccc(NS(=O)(=O)c3ccccc3)c2O[C@H]1CN(C)C(=O)NC1CCCCC1	-12	63	3	.	.	.	.
COc1ccc(S(=O)(=O)N(C)C[C@@H]2OCc3ccccc3-c3c(n(C)c4ccccc34)C(=O)N([C@H](C)CO)C[C@H]2C)cc1	-78	89	.	.	.	.	.
C[C@@H]1CN([C@H](C)CO)C(=O)Cc2cc(NC(=O)Nc3ccc4c(c3)OCO4)ccc2O[C@H]1CN(C)C(=O)Nc1ccc(C(F)(F)F)cc1	-27	10	2	.	.	.	.
C[C@@H]1CN([C@H](C)CO)C(=O)c2cc(NS(=O)(=O)c3cn(C)cn3)ccc2O[C@@H](C)CCCCO[C@@H]1CN(C)Cc1ccncc1	38	-48	1	.	.	.	.
Cc1noc(C)c1S(=O)(=O)N(C)C[C@H]1Oc2ccc(NC(=O)Cc3cn(C)c4ccccc34)cc2CC(=O)N([C@H](C)CO)C[C@@H]1C	-67	59	-1	.	.	.	.
CN1c2ccc(-c3ccccc3F)cc2[C@H]2[C@H](CCN2S(=O)(=O)c2ccc(F)cc2)[C@H]1CO	11	102*	0	100*	55	25	72*
COc1ccc(S(=O)(=O)N(C)C[C@H]2OCCCC[C@@H](C)Oc3ccc(NC(=O)Nc4ccc(F)cc4)cc3C(=O)N([C@H](C)CO)C[C@H]2C)cc1	-80	?	8	.	.	.	.
C/C=C/c1ccc([C@@H]2[C@@H](CO)N3C(=O)CN(Cc4ccc(F)cc4)C[C@@H]23)cc1	-20	.	7	.	.	.	.
SMILES	Pf Dd2 inh	T cruzi growth-1	C diff growth	T cruzi growth-2	T cruzi growth-3	NIH3T3 tox	3T3 cytotox 2
O=C(c1ccncc1)N1CCCCN2[C@H](CO)[C@H](c3ccc(C#Cc4ccccn4)cc3)[C@@H]2C1	-7	33	2	.	.	.	.
COc1ccc(NC(=O)Nc2cccc3c2O[C@@H](CN(C)S(=O)(=O)c2cn(C)cn2)[C@@H](C)CN([C@@H](C)CO)C3=O)cc1	-1	17	8	.	.	.	.
CO[C@@H]1CN(C)C(=O)c2cc(NS(C)(=O)=O)ccc2OC[C@@H](C)N(Cc2cccnc2)C[C@@H]1C	.	33	.	.	.	.	.
C/C=C/c1ccc2c(c1)O[C@H](CN(C)Cc1ccncc1)[C@H](C)CN([C@@H](C)CO)S2(=O)=O	-12	79	0	.	.	.	.
Cc1noc(C)c1NC(=O)Nc1ccc2c(c1)C(=O)N(C)[C@H]1CC[C@@H](CC(=O)N[C@H]3CCN(Cc4ccccc4)C3)O[C@H]1CO2	2	117*	3	88	43	-5	-14
COc1ccccc1C#Cc1ccc2c(c1)O[C@@H](CN(C)Cc1ccccc1)[C@@H](C)CN([C@H](C)CO)S2(=O)=O	-6	122*	9	107*	113*	-27	-39
O=C(c1ccccn1)N1CC[C@@H]2[C@H](CO)Nc3ccc(C#Cc4cccnc4)cc3[C@@H]21	-54	?	-16	30	24	12	?
C[C@H]1CN([C@@H](C)CO)S(=O)(=O)c2ccc(-c3ccccc3F)cc2O[C@H]1CN(C)C	-11	64	4	.	.	.	.
C[C@@H]1CN([C@@H](C)CO)C(=O)Cc2cc(NC(=O)CCN3CCOCC3)ccc2O[C@@H]1CN(C)C(=O)Nc1ccc(C(F)(F)F)cc1	16	9	-2	.	.	.	.

Screening data: PubChem, Broad Institute
